Sampled rows, rich in hits. Any-hit rate of the full collection: about 2.9%.
MEKK2 mut-MEK5 – signal of MEK5 binding to mutant human MEKK2 PB1 domain; bead flow cytometry, Alexa488-MEK5 binding to MEKK2 mutant; percent response, % at 10 µM; 0.35% of 290,000 active; AID 1530; in the data active = percent response above about 24%, passing the limit was not always enough
MEKK3 PB1 HTS – modulators (inhibitors or enhancers) of MEK5 binding to human MEKK3 PB1 domain | Q99759 | bead-based flow cytometry, Alexa488-MEK5 binding to MEKK3; actives lie on both sides; 0 = blocked by unlabeled MEK5, 100 = vehicle | binding response (% of control), % at 10 µM | 1.4% of 290,000 active | AID 1529;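 active = binding response more than 3 SD above or below the average of its plate-row segment, actives on both sides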;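 note: Alexa488 bead fluorescence after subtracting the streptavidin-only scavenger bead signal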
Target sequence (Q99759 whole entry, looked up, the tested form may be a part): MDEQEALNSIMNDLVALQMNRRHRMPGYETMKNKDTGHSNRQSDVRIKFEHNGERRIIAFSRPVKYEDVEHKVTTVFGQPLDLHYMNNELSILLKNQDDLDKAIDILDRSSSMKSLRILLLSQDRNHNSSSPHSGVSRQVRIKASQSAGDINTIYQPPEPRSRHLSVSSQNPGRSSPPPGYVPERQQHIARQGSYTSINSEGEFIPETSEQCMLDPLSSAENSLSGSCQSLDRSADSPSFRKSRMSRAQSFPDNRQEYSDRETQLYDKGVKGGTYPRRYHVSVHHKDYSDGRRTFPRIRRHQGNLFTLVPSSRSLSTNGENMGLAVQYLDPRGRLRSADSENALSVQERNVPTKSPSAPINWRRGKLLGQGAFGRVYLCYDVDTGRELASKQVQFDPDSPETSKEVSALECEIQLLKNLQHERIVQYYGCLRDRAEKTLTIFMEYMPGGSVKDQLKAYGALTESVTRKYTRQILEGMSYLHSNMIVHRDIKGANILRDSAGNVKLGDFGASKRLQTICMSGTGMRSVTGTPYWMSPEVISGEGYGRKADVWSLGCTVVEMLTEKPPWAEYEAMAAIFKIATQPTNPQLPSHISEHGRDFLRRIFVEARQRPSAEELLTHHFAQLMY
MEKK2 WT-MEK5 – raises or lowers MEK5 binding to wildtype human MEKK2 PB1 domain; Q9Y2U5; bead flow cytometry, Alexa488-MEK5 binding to MEKK2 WT; actives lie on both sides; binding response (% of control), % at 10 µM; 1.1% of 290,000 active; AID 1531; in the data active = binding response below about 67% or above about 130%
CRFBP-R2 block – antagonists of CRF-binding protein/CRF-R2 receptor complex | HEK293 CRF-R2/CRF-BP, CRF-induced calcium fluorescence | inhibition, % at 11.8 µM | 0.59% of 350,000 active | AID 588475;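 active = inhibition of the ligand-induced calcium signal above about 50% at the single tested concentration, limit read from the data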
CRFR2-BP ag – CRF-BP/CRF-R2 complex agonism; 0.46% of 350,000 active; HEK293 CRF-R2/CRF-BP, calcium dye fluorescence (FLIPR); percent of saturating CRF peptide response; activation, % at 13.2 µM; AID 588473;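 active = activation of at least 50%, plus an integration ratio under a set limit after plate pattern correction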;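 note: plate controls were neutral control wells without compound for no effect and CRF at EC100 for full effect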
ABCB6 inh 2 – blocks the human ABCB6 transporter; K562-ABCB6 porphyrin accumulation, flow cytometry, 1 h; hits give low values; fluorescence ratio to DMSO, % at 10 µM; 0.19% of 360,000 active;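 active = fluorescence ratio to DMSO below 75%, the collection mean minus 3 SD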;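 note: signal is porphyrin accumulated inside mitochondria; 100% equals median channel fluorescence of DMSO control wells; lower ratio means ABCB6 inhibition with less porphyrin fluorescence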
MEKK2wt confirm – raises or lowers MEK5 binding to wildtype human MEKK2, retest; shares compounds with MEKK3 PB1 HTS; bead flow cytometry, Alexa488-MEK5 binding to MEKK2 WT; actives lie on both sides; binding response (% of control), % at 10 µM; 2.4% of 5,900 active; AID 1892; in the data active = binding response below about 16% or above about 210%; inactive = in between
MEKK2mut confirm – signal of MEK5 binding to mutant human MEKK2, retest; shares compounds with MEKK3 PB1 HTS; bead flow cytometry, Alexa488-MEK5 binding to MEKK2 mutant; percent response, % at 10 µM; 2% of 5,900 active; AID 1893; in the data active = percent response mostly above about 71%, no sharp cut-off; inactive = mostly below about 38%;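 note: higher means compound restores mutant binding toward wildtype level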
MEKK3 confirm – MEKK3-MEK5 PB1 inhibition, single concentration confirmation; binding response (% of control), % at 10 µM; AID 1894; 1.8% of 5,900 active; shares compounds with MEKK3 PB1 HTS; bead flow cytometry, Alexa488-MEK5 binding to MEKK3; hits give low values;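 active = binding response below 72% of control, or above a set upper limit, though filed actives all read lower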;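 note: 100% = DMSO only wells and 0% = binding blocked by excess unlabeled MEK5; lower values mean stronger disruption of MEK5 binding to MEKK3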
* hit, by the source's call; i = inactive; . = not tested or not shown; [ ] = another dose, or the depositor's remark.

SMILES | MEKK2 mut-MEK5 | MEKK3 PB1 HTS | MEKK2 WT-MEK5 | CRFBP-R2 block | CRFR2-BP ag | ABCB6 inh 2 | MEKK2wt confirm | MEKK2mut confirm | MEKK3 confirm
Cn1c(/C(C#N)=C/c2ccc(O)cc2)nc2ccccc21 | -11 | 81 | 84 | 3 | 1 | 97 | . | . | .
COC12CC(=O)C(C(C)=O)=C(O)C1(C)c1c(O)c(C)c(O)c(C(C)=O)c1O2 (stereo not given) | . | . | . | . | . | 125 | . | . | .
Cc1cnc(C(=O)OCC(=O)NC(C)c2ccccc2)cn1 (stereo not given) | . | . | . | 5 | 1 | 94 | . | . | .
O=[N+]([O-])c1cc([N+](=O)[O-])c(Oc2ccc(Br)cc2Br)cc1NN1CCCCC1 | -2 | 99 | 98 | 2 | -1 | 97 | . | . | .
CCC(=O)c1ccc(OCC(O)CN2CCOCC2)cc1 (stereo not given) | -31 | 2.0*[inhibitor] | 2.0*[inhibitor] | 9 | 0 | 93 | 99 | -2 | 101
COc1ccccc1C1CC(c2ccc(F)cc2)Nc2ncnn21 (stereo not given) | -3 | 100 | 99 | -20 | 3 | 95 | . | . | .
CN(C)S(=O)(=O)c1cccc(NC(=O)c2cc(-c3cccs3)nn2-c2ccccc2)c1 | 0 | 142* | 108 | -3 | 8 | 97 | 98 | -1 | 106
CN(C(=O)CCS(=O)(=O)c1cc2c(cc1Cl)NC(=O)CO2)C1CCCCC1 | 3 | 101 | 98 | 28 | 3 | 95 | . | . | .
CCOC(=O)CNC(=O)CSc1nc(-c2ccc(C)cc2)ns1 | 2 | 129* | 119 | 1 | 1 | 102 | 117 | 6 | 100
Oc1ccccc1Nc1nc(NCc2ccccc2)c2ccccc2n1 | 67* | 114 | 216* | 0 | 0 | 102 | 192 | 54 | 111
O=C(CN1C(=O)C(=O)N(C2CCCC2)C1=O)Nc1ccc(F)cc1F | . | . | . | 4 | 0 | 97 | . | . | .
CSc1nc(NCCCO)c2c3c(sc2n1)CN(C)CC3 | -4 | 98 | 96 | -5 | 6 | 91 | . | . | .
COc1ccc(CCNC(=O)c2cc3c(=O)n(C)c4ccccc4c3n2C)cc1OC | 31 | 132* | 114 | 12 | -4 | 94 | 97 | -6 | 96
COc1ccc(CSc2n[nH]c(C)n2)cc1[N+](=O)[O-] | 4 | 130* | 106 | -1 | -2 | 95 | -3.0*[inhibitor] | -5 | 94
CN(CCO)c1cc(N2CCC3(CC2)OCCO3)c2nonc2c1[N+](=O)[O-] | -1 | 74*[inhibitor] | 105 | -9 | -2 | 90 | 98 | -2 | 100
COc1ccc(S(=O)(=O)N2CCOC2CNC(=O)C(=O)NCC(C)C)cc1OC (stereo not given) | 0 | 100 | 98 | -30 | -1 | 95 | . | . | .
O=C(/C=C/c1ccccc1)N1CCN(C(=O)c2ccco2)CC1 | 9 | 69*[inhibitor] | 119 | 23 | 1 | 94 | 91 | -7 | 87
CC(=O)c1ccc(N2CCN(C(=S)NCc3ccco3)CC2)cc1 | -16 | 46*[inhibitor] | 53 | 10 | 1 | 92 | 93 | -27 | 92
CN(C)CCCN(C(=O)COc1ccc(Cl)cc1)c1nc2cc3c(cc2s1)OCO3 | 35* | 107 | 179* | -2 | 4 | 98 | 176 | 41 | 109
CCCCN(C(=O)COc1ccc(C)cc1OC)c1c(N)n(CCC)c(=O)[nH]c1=O | -17 | 88 | 89 | -3 | 0 | 96 | . | . | .
CC(C)(C)NC(=O)c1ccc2c(c1)C1C3CCC(C3)C1C(c1ccccc1)N2 (stereo not given) | 1 | 198* | 109 | 18 | -2 | 93 | 119 | 12 | 105
COc1cc(Br)c(CC(=O)NC2CC2)cc1OC | 2 | 100 | 102 | 4 | -1 | 94 | . | . | .
Cc1nnc2n1N=C(c1ccc(F)cc1F)CS2 | . | . | . | 6 | -1 | 99 | . | . | .
COc1cc2cc(C)c(Br)c(OC)c2cc1OC | . | . | . | 8 | -6 | 93 | . | . | .
CN(C)C(CNC(=O)c1cccc(S(=O)(=O)Nc2ccccc2Cl)c1)c1ccco1 (stereo not given) | . | . | . | -5 | 1 | 95 | . | . | .
CC(C)(C)NCC(O)COc1cccc2c1CCC(=O)N2 (stereo not given) | . | . | . | -8 | -2 | 85 | . | . | .
